System: VDR:RXRa (NR concentration 270 nM, RXRa partner concentration 90 nM)
Test: PBM binding z-score (relative to random genomic background probes); higher = stronger binding; sequences stand for … in GC…GCGATTGACAGCGTAGAATGAAGG
Method: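 Protein-binding microarray (Agilent 4x180K custom design, double-stranded 60-nt probes: 5' GC cap, 34-nt variable region, 24-nt constant primer region; full probe sequence given). Purified or IVT nuclear receptor:RXRα heterodimers (3:1 NR:RXRα, mostly 270:90 nM) or homodimers were incubated for 1 h in PBS with 2% milk and no ligand, then detected with Alexa488 antibodies. Fluorescence from o1-orientation probes (~5 replicates averaged) was converted to z-scores against 500 random hg19 background probes. Variable regions are seed direct-repeat (DR0–DR5) sites, all their single-nucleotide variants and half-site ablations.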

| Sequence | PBM binding z-score |
| --- | --- |
| ATCGAAAGGTCGTGAGGTGAGTATCCAGAAAGGC | 3.39 |
| TCTTGTAGATCAACAGGAGGATAAGAAAGATCGA | 0.0724 |
| GCTGCTCGGTCAGGTTGGTCAGCTAACGGGTACG | -0.457 |
| GCTATAAGTTGAAAGGGCAACCGAATGATTCTCG | 0.931 |
| CCAGACAGGTGAGAAGGTAACTCAACCTCGATTA | 0.0485 |
| CAACCTAGGTCAAGGTCAAAGTCGGTTTGTGCCA | 5.45 |
| GCTAGCAGGCCATTCGGGTCACTCAATGACGGGC | 3.27 |
| CAAACTCGGTCAAGGTCAAAGTCGGTTTGTGCCA | 4.95 |
| CTTATTAGTTGACCATAAGGGCAACCGAAGCTCG | 0.523 |
| ATCGAAAGGTCGACGTGGTGAGTATACACCGTTT | 2.73 |
| TCGAGTACGTTAGTCGGGGCATTCAGCCAACATA | 0.707 |
| AGTCAAAGTTCACTAGGTAAGGTAAGATTCAGCT | 3.96 |
| TCATATAGGTAAAGGTGCAAGTCGAACGATATGA | 0.567 |
| TTACCAAGGTGATGGTCGTTGATCCCTCTGTAGA | -0.193 |
| CGTCAAAGTTCAAGGTAACGCAACAGAAAGCAGC | 3.67 |
| CCGAGTATGTTATGGGGCATTCAGGCAACGGTGA | -0.0094 |
| ATCTCTAGGTAAAAGTTCAGTGACTCCCGAGGAT | 1.71 |
| TCTAGTTGGTGAAAGGTCACACACTCGAAATGCG | 4.89 |
| TCGAGTAGGTTAGTCGGGGCACTCAGCCAACATA | 1.2 |
| GTACCAAGGTGATTAGGTCGTTGATGAGTAGGCG | 0.223 |

| Sequence | PBM binding z-score |
| --- | --- |
| GGAACGAGGGCATTCGAGTCGATAGCATGGCGAT | 1.99 |
| GCTGCTAGGTCAGGTTGGGCAGCTAACGGGTACG | -0.00639 |
| AGAATGAGGTTAAGATCAGGGAGACAGAATACAT | 1.24 |
| GCTGCTATGTCAACTGATGGTCAGCTAAAGCTCG | -0.38 |
| TCAGACAGGTGAGGGTAACTCAGGTACGCAGTCG | 0.677 |
| CGATCTAGGTCAGAACAGGACAGTGAAGGATGAT | 0.316 |
| ACTATTAGTTTAGACGAGGGCAACCGATAGGTTG | 0.8 |
| TCAGACAGGTGAAGGGAACTCAGGTACGCAGTCG | 0.951 |
| CCAACTGGGCCAAGGTCATTGATCAGTCAAAGCA | 3.1 |
| TCTGCTAGGTCAATTGGTCAGCTAACGAGCTGCC | 0.925 |
| CGAACTAGGTCACAGAGGTCAAAGTCCGTGCGTA | 8.3 |
| TATAGAGGGTCAAAGGCCAGAGTACGAATGTCGA | 3.83 |
| TTACCAAGGTGAGCTGAGGTCGTTGGTCCAACTC | 3.79 |
| ATCTCTAGGTAAGACTCAGTTCAGAGAAGAACGC | 0.685 |
| CGATCTAGGTCATTGACAGGACAGTGAATAGTAA | 2.09 |
| ATCTCTAGGTAAAGATAGTTTAGTGAATGCAAAT | 0.322 |
| CAGCCTAGGACAGGGCCAGTATAGGAGGAACGTT | -0.833 |
| CCTGCTGGGCCACGAAAGGTCATTGATTCAGTGA | 4.08 |
| TCGCCTAGGTCATGCGGGCCAGTATAGTGTCGGC | 3.04 |
| ATCTCTAGGTATAGATAGTTCAGTGAATGCAAAT | 0.666 |
